Among all 310,000 compounds or so, about 14,000 (4.5%) showed an effect of 50% or more. The effect is printed as a negative number. The list comes from a sample in which strong results are over-represented; it also holds similar structures and randomly drawn compounds.
The compounds below were run against human ether-à-go-go-related gene (hERG) potassium channel (human, UniProt Q12809) (assay: primary screen, population patch clamp on CHO cells stably expressing hERG; higher = less effect of the substance).
Description: Briefly, Chinese hamster ovary (CHO) cells stably expressing the hERG channel were dislodged from tissue culture flasks and dispensed into PPC plates. […] During the recording, background leak currents were estimated by a 100 ms step to -80 mV from an initial holding potential of -70 mV and subtracted from the subsequent current measurement. The campaign was conducted in two phases using slight differences in recording protocol. In the first phase, the initial voltage pulse used a 100 ms step to -30 mV from a holding potential of -70 mV, a 2 s conditioning step to +25 mV, and a 2 s test step to -30 mV. During the second phase of the screen, the potential during the conditioning step was raised to +45 mV. In both phases of the campaign, a secondary voltage pulse was applied using the same parameters as the second phase initial pulse. The initial and secondary pulses were applied in the absence of compound, and upon application of 1 μM and 10 μM test concentrations. […]
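Further: peak tail current of the secondary pulse compared with the same well before compound.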

human ether-à-go-go-related gene (hERG) potassium channel, sequence (Q12809 whole entry, looked up): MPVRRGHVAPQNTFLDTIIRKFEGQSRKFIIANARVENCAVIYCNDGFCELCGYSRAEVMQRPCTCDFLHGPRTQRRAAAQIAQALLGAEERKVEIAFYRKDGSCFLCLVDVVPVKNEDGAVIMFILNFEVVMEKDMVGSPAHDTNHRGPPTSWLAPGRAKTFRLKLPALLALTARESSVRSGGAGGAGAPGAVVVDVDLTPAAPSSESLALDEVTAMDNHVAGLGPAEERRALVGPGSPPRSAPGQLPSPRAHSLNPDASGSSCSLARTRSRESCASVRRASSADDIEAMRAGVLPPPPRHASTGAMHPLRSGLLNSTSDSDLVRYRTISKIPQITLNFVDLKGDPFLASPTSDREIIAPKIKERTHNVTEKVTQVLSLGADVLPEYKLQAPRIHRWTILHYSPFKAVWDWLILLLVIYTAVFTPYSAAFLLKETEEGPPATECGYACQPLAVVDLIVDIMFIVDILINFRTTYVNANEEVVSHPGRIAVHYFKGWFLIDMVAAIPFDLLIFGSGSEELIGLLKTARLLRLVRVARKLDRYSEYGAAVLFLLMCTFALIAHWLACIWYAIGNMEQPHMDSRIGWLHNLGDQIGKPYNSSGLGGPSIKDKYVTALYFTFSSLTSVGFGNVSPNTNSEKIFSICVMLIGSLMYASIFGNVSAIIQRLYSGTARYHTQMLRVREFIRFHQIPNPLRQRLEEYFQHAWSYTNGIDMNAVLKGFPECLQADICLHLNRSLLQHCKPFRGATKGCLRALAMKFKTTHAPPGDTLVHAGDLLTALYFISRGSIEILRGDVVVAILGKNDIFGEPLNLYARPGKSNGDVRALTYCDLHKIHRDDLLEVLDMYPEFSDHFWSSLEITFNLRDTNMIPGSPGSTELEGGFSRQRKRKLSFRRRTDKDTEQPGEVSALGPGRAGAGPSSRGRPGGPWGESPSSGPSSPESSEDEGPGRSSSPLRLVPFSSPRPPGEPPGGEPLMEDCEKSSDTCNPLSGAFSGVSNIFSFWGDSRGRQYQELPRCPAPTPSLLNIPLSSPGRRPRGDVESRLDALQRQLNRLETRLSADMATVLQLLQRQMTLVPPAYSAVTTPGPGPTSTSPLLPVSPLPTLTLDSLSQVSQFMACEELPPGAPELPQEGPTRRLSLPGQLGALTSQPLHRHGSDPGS

Row | SMILES | hERG current change (%, negative = inhibition) at 10uM [%]
1 | Cc1ccc(C(O)(c2ccc(C)c(C)c2)C2CN3CCC2CC3)cc1C.Cl (stereo not shown) | -67.6
2 | Cn1c(=O)c(=O)n(C)c2cc(S(=O)(=O)CCC(=O)Nc3ccc(F)cc3)ccc21 | -2.6
3 | O=C(c1ccc(Br)o1)N1CCN(c2ncccn2)CC1 | 0.956
4 | CCN1C(=O)CC(NCc2ccc3c(c2)OCO3)C1=O (stereo not shown) | -9.23
5 | COc1ccc(NC(=S)NCCc2ccc(F)cc2)c(OC)c1 | -19.4
6 | O=C(c1cc2nc(-c3ccccc3)cc(-c3ccccc3)n2n1)N1CCN(C(=O)c2ccco2)CC1 | -56.9
7 | CC1CC(C)CN(S(=O)(=O)c2ccc(Oc3ccc([N+](=O)[O-])cc3)cc2)C1 (stereo not shown) | -9.72
8 | CCC1=C(c2ccc(C)cc2)S(=O)(=O)N=C1N1CCC(C(=O)NCCCN2CCCCC2)CC1 | 20.5
9 | COc1ccc(CCN(C)C2CCCN(S(C)(=O)=O)C2)cc1OC (stereo not shown) | -4.36
10 | Cc1ccc(/C=N/NS(=O)(=O)c2ccc([N+](=O)[O-])cc2)o1 | 26.4
11 | NC(=O)NC(=O)C(c1ccccc1)N1CCN(S(=O)(=O)Cc2ccccc2)CC1 (stereo not shown) | -18.9
12 | COc1ccc(OC)c(C2(O)CSC(=Nc3cccnc3)N2Cc2ccco2)c1 (stereo not shown) | -16.3
13 | CCCNC(=O)N1CCC(c2nc3ccccc3s2)CC1 | -16.8
14 | Cc1ccc2oc(C(=O)N(C)Cc3ccon3)c(C)c2c1 | 4.23
15 | CCOc1ccc(OCC(=O)Nc2nccs2)cc1 | 19.8
16 | O=C(NC1CCCC1)c1cccc(Cl)c1 | 29.8
17 | O=C(NCCCN1CCOCC1)c1c(O)c2cc(Br)cc(Br)c2[nH]c1=O | -64.6
18 | O=C(O)CC[N+](=O)[O-] | 15.3
19 | Cc1cc(=O)[nH]c(N/N=C/c2c(C)oc3ccccc23)n1 | -0.943
20 | O=c1ccnc(SCCc2ccc([N+](=O)[O-])cc2)[nH]1 | -34
21 | O=S(=O)(c1cccc(-c2nc3ccccc3s2)c1)N1CCOCC1 | -7.39
22 | Cc1ccc(-n2c(C)c3c(C)nnc(C)c3c2C)cc1C | -34

Row | SMILES | hERG current change (%, negative = inhibition) at 10uM [%]
23 | CN1CCN(C(=O)N2c3ccccc3CCc3ccccc32)CC1 | 11.9
24 | COCC(C)n1c(COc2ccccc2F)nnc1SCC(=O)c1c(N)n(C)c(=O)n(C)c1=O (stereo not shown) | 16.4
25 | CC1CN(Cc2nc3c(c(=O)n(C)c(=O)n3C)n2Cc2cccc(Cl)c2)CC(C)O1 (stereo not shown) | -14.2
26 | CCn1c(CNC(=O)c2ccc(OC)c(OC)c2)nnc1SCC(=O)c1ccc(OC)cc1 | -0.747
27 | O=C(CN(C(=O)CCC(=O)Nc1ccccn1)c1cccc(F)c1)NCc1ccc(F)cc1 | -4.26
28 | O=C(NNc1cccc(Cl)n1)C(F)(F)F | 17.2
29 | COc1ccc(CN2CCCC(C(=O)c3ccc(SC)cc3)C2)cc1Cn1cccn1 (stereo not shown) | -80.3
30 | COc1cc(NC(=O)CN2CCN(CC(=O)Nc3ccccc3OC)CC2)cc(OC)c1 | 0.0651
31 | Cc1ccc(S(=O)(=O)n2[nH]c(=O)cc2NC(=O)c2cccs2)cc1 | -0.667
32 | O=S(=O)(NC1CCCC1)c1cc(F)ccc1F | -8.75
33 | O=C(c1ccco1)N1CCN(c2ncnc3c2cnn3-c2ccccc2)CC1 | -64.5
34 | O=C(CNC(=S)N(CCCN1CCOCC1)Cc1cccs1)NCc1ccc(Cl)cc1 | -67.7
35 | COc1ccccc1N1CCN(C(=O)c2cc3n(n2)C(C(F)(F)F)CC(c2ccco2)N3)CC1 (stereo not shown) | -1.94
36 | CN1CC(C(=O)c2ccc(Cl)cc2)C(c2ccccc2)C1 (stereo not shown) | -31.8
37 | Cc1noc(C)c1COC(=O)C1COc2ccccc2O1 (stereo not shown) | 15.2
38 | NS(=O)(=O)c1cc(C(=O)NC2CCSc3ccccc32)ccc1Cl (stereo not shown) | 7.27
39 | CCC(CO)Nc1nc(CN2CCCCC2)nc2scc(-c3ccccc3)c12 (stereo not shown) | -68.2
40 | NC(=O)NC(=O)CSc1nc2cc([N+](=O)[O-])ccc2n1-c1cccc(C(F)(F)F)c1 | -57.7
41 | CCOc1ccc2nc(C)cc(Nc3ccc(N4CCOCC4)cc3)c2c1.Cl | -73
42 | Cc1cccnc1NCC(O)COc1ccccc1 (stereo not shown) | -37.5
43 | Cc1cc(C(=O)CN2C(=O)NC3(CCCC3)C2=O)c(C)n1-c1ccc2c(c1)OCO2 | -28.5
44 | CCCCc1ccc(-c2nc(N)n[nH]2)cc1 | 6.27

Row | SMILES | hERG current change (%, negative = inhibition) at 10uM [%]
45 | CN(C)CCN(C(=O)C1CCCCC1)c1nc2cc3c(cc2s1)OCO3.Cl | -9.7
46 | CCCCN(C)C1=Nc2cccc3cccc1c23 | -72
47 | COc1ccccc1CNC(=O)CCNC(=O)C1CCN(S(=O)(=O)c2ccccc2)CC1 | -7.65
48 | COC(=O)c1ccc(NC(=O)c2ccc3nc(C)sc3c2)cc1 | 15.8
49 | CCOc1ccc(S(=O)(=O)NCCC(=O)NCC2(N3CCCCC3)CCCCC2)cc1 | -33.2
50 | CCOC(=O)N1CCN(C(=S)NC(=O)c2cc(Br)ccc2Cl)CC1 | 3.59
51 | O=C1CN(C(=O)CSc2nc3ccccc3c(=O)n2CCCN2CCOCC2)c2ccccc2N1 | -19.7
52 | Br.CCCn1c(=N)n(CC(=O)OCC)c2ccccc21 | -4.66
53 | CC(=O)Nc1ccc2c(c1)CCc1ccccc1-2 | 15.1
54 | COCCCN1C(=O)c2ccc(C(=O)OCC(=O)N(C)c3ccccc3)cc2C1=O | 2.63
55 | O=C(Nc1ccccn1)C1CCCN(c2ncnc3c2nc2n3CCCCC2)C1 (stereo not shown) | -34.8
56 | Cc1cc2occ(CC(=O)N(CC(C)C)c3c(N)n(Cc4ccccc4)c(=O)[nH]c3=O)c2cc1C | -18.4
57 | COc1ccc2c(c1)c(C(=O)N/N=C/c1ccc(O)c(O)c1)c(C)n2C | 9.18
58 | Cc1ccc(-c2cc(-c3ccc(C)cc3)[n+](C)o2)cc1.[O-][Cl+3]([O-])([O-])[O-] | -68.4
59 | CN(C)C(CNC(=O)c1ccc(Cl)c(S(=O)(=O)N2CCCCCC2)c1)c1ccccc1 (stereo not shown) | -67.5
60 | Cc1ccc(C(=O)N(Cc2sccc2C)C2CCS(=O)(=O)C2)cc1 (stereo not shown) | -28.2
61 | CCOC(=O)C1(Cc2cccc(OC)c2)CCN(Cc2ccccc2OC)CC1 | -51.3
62 | O=C(Cc1ccc(F)cc1)NCCS(=O)(=O)N1CCN(c2ccccc2)CC1 | 5.42
63 | Cc1cccnc1NC(=O)C1CCN(S(=O)(=O)c2cccs2)CC1 | -6.07
64 | COc1ccc(CNC(=O)c2c(C)cc(=O)oc2C)cc1 | -26.8
65 | O=[N+]([O-])c1ccc(NC(=S)N2CCN(S(=O)(=O)c3ccccc3)CC2)cc1 | -24.6
66 | Cc1cccc2c1-c1sc(C(=O)Nc3ccccc3N3CCN(C)CC3)cc1CO2 | -13.4

Row | SMILES | hERG current change (%, negative = inhibition) at 10uM [%]
67 | Cc1cc(C)c2nc(N3CCC(C(=O)NCCCN4CC(C)CC(C)C4)CC3)sc2c1 (stereo not shown) | -71.8
68 | COCCn1c(SCC(=O)Nc2ccc(C(C)=O)cc2)nc2c([nH]c3ccccc32)c1=O | 1.97
69 | CC(NC(=O)c1cccc(S(=O)(=O)N2CCN(Cc3ccccc3)CC2)c1)c1ccc(Br)cc1 (stereo not shown) | -17.6
70 | CN1CCN(CCCc2c3c(cc4c2CCC4)CCC3)CC1.Cl | -19.8
71 | COc1ccc(-c2[nH]ncc2CN2CCN(Cc3cccs3)CC2)cc1F | -31.2
72 | CCOc1ncccc1C(=O)NNC(=O)c1cccc(S(=O)(=O)Nc2ccc(OC)cc2)c1 | 6.87
73 | O=C(O)CN1C(=O)/C(=C\c2cc([N+](=O)[O-])ccc2OCc2ccccc2Cl)SC1=S | 29.4
74 | O=C(Cc1ccccc1)N1CCCC(c2nc(-c3ccc(S(=O)(=O)N4CCCC4)cc3)no2)C1 (stereo not shown) | -9.11
75 | COc1ccc(CNC(=O)CN(Cc2ccc(C)cc2)S(=O)(=O)c2ccc(Cl)cc2)cc1 | -50.9
76 | CCOC(=O)C1CCCN(CCC(=O)Nc2ccc(C)c(C)c2)C1.Cl (stereo not shown) | -44.8
77 | Cc1nc(CCNC(=O)CC2C(=O)NCCN2Cc2ccoc2)nc2c1CCCC2 (stereo not shown) | -36.7
78 | O=C(/C=C/c1c(Cl)cccc1Cl)N1CCN(c2ncccn2)CC1 | -72.7
79 | O=C(N/N=C/c1ccc(Cl)cc1Cl)c1cccc(F)c1 | -10.5
80 | CN(C)c1ccc(CN(Cc2ccco2)C(=O)c2ccco2)cc1 | -30.1
81 | CN(C)S(=O)(=O)c1cc(C(=O)Nc2ccccc2C(=O)NC2CC2)ccc1Cl | -62.2
82 | Cc1c(Br)c([N+](=O)[O-])nn1CC(=O)N1CCN(Cc2ccccc2)CC1 | -56.4
83 | Cn1c(C(=O)NCc2cccnc2)cc2sc(Cl)cc21 | -43.9
84 | Cc1ccsc1-c1nc(CSCC(=O)N2CCN(c3ccccc3)CC2)c(C)o1 | -21.1
85 | COc1ccc(C2c3c(ccc4ccccc34)Oc3ncn4nc(-c5ccco5)nc4c32)cc1OC (stereo not shown) | -13.4

— publication PMC4336329 (PLoS ONE, 2015)
